Source: PubChem BioAssay (National Center for Advancing Translational Sciences (NCATS))
The entries come from a sample that favours hits as a whole.
Pf Dd2 inh – qHTS Primary assay for Inhibitors of Plasmodium falciparum Dd2 growth in vitro; P. falciparum Dd2 growth, SYBR Green, 72 h; hit rate 4.3% among 120,000; Potency, µM (titrated, usually from 28.9 µM), actives largely listed as inhibitors; active = well fitted inhibition curve with a large enough effect; also: nearly all actives have a fitted effect of over 65% in size
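Infected erythrocytes (Dd2, 0.3% parasitemia, 2.5% hematocrit final) are added to compound in RPMI-1640/Albumax II medium, grown 72 h at 37C in low oxygen, then lysed with saponin/Triton-X containing SYBR Green and read by fluorescence.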
Each line names hits and unclear results; the compound was inactive in the other large screens.

O=C(Nc1cccc(-n2cccn2)c1)C1CCCN1C(=O)C1CCCCC1 (centres undefined)	none
COc1ccc(C(=O)N2CC3CC(C2)[C@H]2CCCC(=O)N2C3)cc1F (some centres undefined)	none
CCOC(=O)N1CCN(C(=O)c2cc(Cn3nc(C)cc3C)[nH]n2)CC1	none
CC1=C[C@@H](CNC(=O)c2ccccn2)[C@H](C(C)C)C[C@H]1CC(=O)N1CCN(C)CC1	Pf Dd2 inh 11.2µM
O=C(c1ccccc1)N1CCn2c(nnc2-c2ccccc2)C1	none
Cn1c(C(=O)N2CCCC(C(=O)N3CCN(c4ccccc4)CC3)C2)cc2sccc21 (centres undefined)	none
Cc1cnc(CC2CCCN(C(=O)Cc3ccccc3)C2)n1C(C)C (centres undefined)	Pf Dd2 inh 4.5µM
COc1ccc(-n2nc3n(c2=O)CCN(C(=O)c2ccccn2)C3)cc1	none
CC(C)(C(=O)N1Cc2cnn(Cc3ccc(F)cc3)c2C1)c1ccccc1	none
CNC(=O)N1CCC(Cc2ncc(C)n2C2CC2)C1 (centres undefined)	none
Cc1ccc(C)c(CN2C(=O)CSc3ccc(C(=O)NCc4ccccc4)cc32)c1	none
Cc1nn2c(c1-c1ccccc1Oc1ccccc1)N(CC1CCOCC1)CCC2	Pf Dd2 inh 7.9µM
CCS(=O)(=O)N(C1CC1)C1CCOC2(CCN(C(=O)c3cc(F)ccc3F)CC2)C1 (centres undefined)	none
COC(=O)c1ccc(NC(=O)c2c(NCc3ccc(OC)c(OC)c3)sc3c2CCCC3)cc1	Pf Dd2 inh 11µM
O=C(NC[C@H]1Cn2ccnc2CO1)c1ccc(C(F)(F)F)cc1	none
CC1CCCN(C(=O)c2cc3c(Cl)nc4ccccc4c3s2)C1 (centres undefined)	none
CCN(CC)C(=O)C1=C(C)Nc2nc3ccccc3n2C1c1cccc(Cl)c1 (centres undefined)	Pf Dd2 inh 11.2µM
CCOC(=O)C1CCN(C(=O)c2nn(-c3ccc(OC)c(Cl)c3)c(=O)c3c2c2ccccc2n3C)CC1	Pf Dd2 inh 11µM
CC(C)(C)OC(=O)N1CCC(c2c(C(=O)NC3CCCCC3)cnn2-c2ccc(F)cc2F)CC1	none
COCCNc1oc(-c2ccccc2)nc1S(=O)(=O)c1ccc(Br)cc1	none
Cc1noc(C2CC3(CCN(C(=O)CCC4CCCC4)CC3)CN2C)n1 (centres undefined)	Pf Dd2 inh 4.47µM
Cc1ccc(-c2noc([C@@H]3Cc4nc[nH]c4CN3CC3CCCCC3)n2)cc1	none
Cn1cc(CN2C[C@H](C(=O)Nc3ccccc3)C[C@@H]2c2cccc(C(F)(F)F)c2)cn1	none
CN1C(=O)c2cccn2CC1C(=O)NCc1cccc(C(F)(F)F)c1 (centres undefined)	none
CC(C)CN1CCN(C(=O)C2CCN(C(=O)N3CC4CC(C3)[C@H]3CCCC(=O)N3C4)CC2)CC1 (some centres undefined)	none
CCN(CC)Cc1cnc2c(C(=O)NCCc3cnccn3)cnn2c1	none
COc1ccc(C2C(C(=O)Nc3ccc(Cl)cc3)=C(C)Nc3nc(SCc4cccc(C)c4)nn32)cc1OC (centres undefined)	none
COc1ccc(-c2nc(C3CC3)nc3c2CCN(CC2CC2)CC3)cc1	none
CCCCNC(=O)COc1ccc(NC(=O)C2CC2)cn1	none
COc1ccc(-c2cc(-c3cccnc3)c3cncn3c2)cn1	none
Cc1ccc(CC(=O)N2CCN(c3cc(-c4ccccc4)[nH]n3)CC2)cc1	none
COCC1CCN(Cc2cc3cc4c(cc3nc2-c2ccc(Cl)cc2)OCO4)C1 (centres undefined)	none
O=c1[nH]c(C2CCCN(S(=O)(=O)c3ccccc3Cl)C2)nc2c1nnn2Cc1ccc(OC(F)(F)F)cc1 (centres undefined)	none
CCc1cccc2c(C(CC(=O)NCCOC)c3ccc(OC)c(OC)c3)c[nH]c12 (centres undefined)	none
NC(=O)[C@@H]1CN(C2CCSCC2)C[C@H]1COc1ccncc1	none
COC(=O)c1ccc(CN2C(=O)[C@@H]3C[C@@H](O)CN3C3(CN(C(C)C)C3)C2=O)cc1	none
CN(C)C(=O)N1CCCC(C(=O)NCCc2nc(-c3ccccn3)no2)C1 (centres undefined)	none
CC1=C[C@@H](CNC(=O)C2CCCCC2)[C@H](C(C)C)C[C@H]1Cc1nc2ccc(C)cc2[nH]1	Pf Dd2 inh 11.2µM
COc1ccc(S(=O)(=O)N(CC(=O)NCc2ccccc2)c2ccc(C)cc2)cc1OC	none
Cc1ccc2oc(=O)c3cnn(CC(=O)Nc4ccc(Br)cc4C)c3c2c1	none
COc1ccc(NC(=O)Cn2c(=O)n(-c3ccccc3)c(=O)c3c4c(sc32)CCCC4)c(OC)c1	none
CCOc1ccc(C(=O)N2CCC3(CC2)C(=O)N(C)c2ccccc23)cc1OCC	Pf Dd2 inh 12.6µM
O=C(COCc1cc(-c2ccco2)on1)Nc1cccc(Cl)c1Cl	none
O=C(c1ccc(Cl)cc1)N1CCC(n2cc(-c3ccccn3)[nH]c2=O)CC1	none
COc1cc(F)ccc1-c1cc2c(nc1-c1ccccc1)nc(C(=O)NCCN(C)C)n2C	Pf Dd2 inh 2.5µM
Cc1cccc(C)c1CN1CC2(COCC1=O)CN(c1ccc(C(F)(F)F)cn1)C2	none
COc1ccccc1Nc1sc(C(=O)c2ccc(F)cc2)c(N)c1S(=O)(=O)c1ccc(C)cc1	none
Cc1nnc(-c2cc(-c3ccc([S+](C)(=O)[O-])cc3)ccn2)n1Cc1cccnc1	none
O=C1Nc2ccccc2CN(Cc2ccncc2)C12CCNCC2	none
COC(=O)[C@H](Cc1ccc(OC)cc1)NC(=O)[C@H]1CN(S(=O)(=O)c2ccccc2)CCN1C(=O)NC1CCCCC1	Pf Dd2 inh 11µM
CC1(C)[C@H](Cc2cc(CC3CCCCC3)on2)C[C@@H]1NC(=O)c1ccco1	Pf Dd2 inh 5µM
O=C(c1cscn1)N1CCc2n[nH]c(=O)n2CC1	none
COc1ccc(Cl)cc1NC(=O)c1c(NCc2cccnc2)sc2c1CCCC2	Pf Dd2 inh 11µM
Cn1nc2n(c1=O)CCN(C(=O)CCCc1nc3ccccc3s1)CC2	none
CCCN(C(=O)CCn1cnc2onc(-c3ccc(F)cc3)c2c1=O)c1ccccc1C	none
CC(=O)Nc1ccc(CN2CCOC[C@H]2c2ncc(-c3cccc(Cl)c3)[nH]2)cc1	none
O=C(NCCc1ccc(Cl)cc1)c1cc(-c2cccc(C(F)(F)F)c2)c2nncn2n1	none
CC(C)C[C@@H](NC(=O)C1=C[C@@H](NC(=O)Nc2ccccc2Br)[C@@H](O)[C@H](O)C1)C(N)=O	none
COc1ccc(-c2nc3n(n2)C(c2ccc(O)cc2)C(C(=O)Nc2cccnc2)=C(C)N3)cc1OC (centres undefined)	none
CC(C)c1ccc(CC(=O)N2CCCc3ncc(C(=O)NCC(C)(C)CO)cc32)cc1	none
CCOC(=O)C1=CN(CC(=O)Nc2ccccc2CC)S(=O)(=O)N=C1C	none
O=C1NCCCCCCN(C(=O)CN2CCCC2=O)[C@H]2C[C@H](c3nc(Cc4ccccc4)no3)C[C@@H]12	none
COc1cc(F)ccc1-c1nc(-c2c(C)noc2C)cc2c1cc(C)n2C	none
CC(C)c1ccc(CC(=O)N2CCCc3ncc(C(=O)NCc4ccccc4)cc32)cc1	none
Cc1nn(CCC#N)c(C)c1[C@@H]1C=C[C@@H](NCc2ccc(F)cc2)C1	none
Cc1ccccc1-n1nc(C)c(CCC(=O)NCC2CCCO2)c1Oc1ccccc1F (centres undefined)	none
O=C(C[C@H]1NC(=O)c2ccccc2NC1=O)Nc1ccccc1Cl	none
O=C(NCc1ccccc1)c1ccc2c(c1)n(Cc1ccc(F)cc1)c(=O)c1ccnn12	none
